# Shown are actives, neighbours in structure and some others; about 19% of the full set was active somewhere.
# RORg inh: ROR gamma (mouse) transcription inhibition | Drosophila S2 Gal4-RORgamma UAS-luciferase reporter, 20 h | P51450 | AID 2551 | Potency, µM (highest dose often 53.6 µM), without a hit: at the top dose activity change, negative = inhibition, actives largely listed as inhibitors | actives 5.4% (n = 310,000); also: nearly all actives have a fitted effect of over 60% in size
#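 In this cell-based reporter format, copper sulfate (700 uM final) drives Gal4–ROR gamma fusion expression from a metallothionein promoter in Drosophila Schneider cells; compounds preincubated 1 hr, reporter read after 20 hr at ambient temperature.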
# TDP1 block: inhibitors of human tyrosyl-DNA phosphodiesterase TDP1 | Q9NUW8 | recombinant TDP1, AlphaScreen DNA substrate cleavage | Potency, µM (series often up to 130 µM), for inactives: at the top dose activity change, negative = inhibition, hits mostly inhibitors | actives 0.28% (n = 350,000) | AID 485290; also: nearly all actives have a fitted effect of over 40% in size
#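 Recombinant E. coli-expressed Tdp1 (1 nM) preincubated with compound 15 min at RT, then 5'-biotin/3'-phosphotyrosine-FITC DNA substrate (15 nM) added for 5 min. AlphaScreen beads (10 ug/ml) added, 10 min RT; tyrosine-FITC cleavage read as signal loss.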
# TDP1 cell noCPT: qHTS for Inhibitors of human tyrosyl-DNA phosphodiesterase 1 (TDP1): qHTS in cells in absence of CPT; actives 15% (n = 420,000); AID 686978, 2013; DT40 Tdp1-/- hTDP1 cells, no CPT, ATP luminescence, 48 h; Potency, µM (doses to about 46.2 µM), for inactives: at the highest dose activity change, negative = growth inhibition, most hits filed as inhibitors; also: nearly all actives have a fitted effect of over 55% in size
#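 Chicken DT40 Tdp1-/- cells stably complemented with human TDP1 were seeded at 400 cells/well with DMSO in place of 20 nM camptothecin. After compound pinning, cells grew at least 48 hr at 37 °C; viability read by CellTiter-Glo luminescence.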
# DT40 TDP1 CPT: growth inhibition of DT40 Tdp1-/-;hTDP1 cells with camptothecin (screen for TDP1 inhibitors). chicken DT40 Tdp1-/-;hTDP1 cells + 20 nM CPT, ATP luminescence, 48 h. Potency, µM (doses to about 46.2 µM), for inactives: top-dose activity change, negative = growth inhibition, most hits filed as inhibitors. actives 12% (n = 420,000); also: nearly all actives have a fitted effect of over 55% in size
#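 Cell growth measured by CellTiter-Glo luminescence after a minimum 48 h, 37 C compound exposure with 20 nM CPT in Tdp1-knockout DT40 cells stably expressing hTDP1, seeded 400/well; qHTS titration format.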
# Gal4-VP16 FLuc: inhibits Gal4-VP16 luciferase reporter, ROR gamma counter-screen; Drosophila S2 Gal4-VP16 UAS-luciferase, luminescence, 20 h; Potency, µM (doses to about 53.6 µM), inactives show at the highest dose activity, negative = inhibition, most hits filed as inhibitors; actives 3.5% (n = 310,000); AID 2546;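 also: Gal4-VP16 expression switched on by copper sulfate through the metallothionein promoter; nearly all actives have a fitted effect of over 50% in size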
# The depositor's hits bear a star; ? = inconclusive; nt = no result given; [ ] = dose if it differs, or a comment. Calls follow the shape of the dose curve; as a rule, active = well fitted curve in the direction sought with a large enough effect; inconclusive = small, poorly fitted or top-dose-only effect, or another doubt; inactive = no such curve, though single readings can be large; an effect the other way counts as inactive or inconclusive. % is scaled to controls: 0 for no effect and ±100 for the full control effect; potency is read from the fitted curve at half-maximal effect.
SMILES,RORg inh,TDP1 block,TDP1 cell noCPT,DT40 TDP1 CPT,Gal4-VP16 FLuc
Cc1cc(C)cc(NC(=O)c2cc(=O)c3ccccc3o2)c1,2.2%,3.5%,-12.8%,26.0%,2.7%
CO[C@H]1C[C@@H]2CC[C@@H](C)[C@@](O)(O2)C(=O)C(=O)N2CCCC[C@H]2C(=O)O[C@H]([C@H](C)C[C@@H]2CC[C@@H](O)[C@H](OC)C2)CC(=O)[C@H](C)C=C(C)[C@@H](O)[C@@H](OC)C(=O)[C@H](C)C[C@H](C)/C=C/C=CC=C1C,nt,nt,0.0047µM*,0.0024µM*,nt
CC(=O)Nc1ccc(N2CCCCC2)c(C(=O)Nc2cccc(C)c2)c1,40.6%,-1.9%,9.2µM*,?,-6.8%
CSc1ccc(-c2ccc3c(c2)CC(CNC(=O)Cn2nc(C)nc2C)O3)cc1 (stereo not given),nt,nt,-20.6%,-23.6%,nt
O=C(CSc1nnc(CNC(=O)c2c(F)cccc2F)o1)NCc1ccco1,-7.0%,50.1µM*,1.3%,12.3%,3.9%
CCN(CC(=O)Nc1ccc2c(c1)OCCO2)Cc1cc(=O)n2ccsc2n1,-5.9%,6.1%,2.2%,1.1%,2.8%
C=Cc1ccc(Cn2c(=O)n(C)c(=O)c3sccc32)cc1,?,nt,?,3.66µM*,?
S=c1nc[nH]c2c1cnn2Cc1ccccc1,22.4µM*,nt,3.66µM*,10.3µM*,?
Cc1ccc(NC(=S)NCCN(C2CCCCC2)C2CCCC2)cc1C,5.01µM*,5.3%,?,20.6µM*,-1.0%[10 µM]
Cc1cc(NC(=S)N(Cc2ccc(Cl)cc2)Cc2ccc(C(=O)O)cc2)ccc1Cl,40.1%,4.6%,5.8%,-0.3%,-7.7%
CCCCCCOc1ccc(/C=c2\s/c(=C(/C#N)C(=O)NCc3ccco3)n(-c3ccccc3)c2=O)cc1,10.7%,5.6%,6.51µM*,2.91µM*,-10.5%
O=C(NCC1CCCO1)/C(=C\c1cccc([N+](=O)[O-])c1)NC(=O)c1ccccc1 (stereo not given),15.3%,3.4%,2.1%,6.4%,12.7%
CN1CCc2c(OCC(=O)N3CCC(Cc4ccccc4)CC3)cccc2C1=O,44.6%,5.8%,18.4µM*,20.6µM*,-14.7%
Cc1c(-c2ccc(O)cc2)nn(-c2ccc(O)cc2)c1-c1ccc(OCCN2CCCCC2)cc1,?,19.1%[56.1 µM],29.9µM*,18.8µM*,-0.8%
COc1ccccc1C(=O)CC(=O)c1ccccc1,10µM*,nt,?,?,-67.7%
COc1ccc([C@@H]2C=C(C(=O)O)O[C@H](OCCCCO)C2)cc1,15.1%,5.0%,-7.2%,5.6%,5.4%
CC(C)c1ccc(NC(=S)NNC(=O)C2CC2)cc1,-42.8%,5.4%,14.6%,-1.6%,-27.3%
O=C(Cn1cnc2c(NCc3ccccc3)ncnc21)NCc1ccccn1,nt,0.9%[56.1 µM],-9.2%,-6.1%,nt
CCCN1C(=O)C2(C(C(=O)c3ccc(C)o3)=C(O)C(=O)N2CCCOC)c2ccccc21 (stereo not given),13.0%,nt,-5.6%,-0.4%,17.6%
Cc1cc2c(=O)n(C)c(SCC(=O)Nc3ccccc3)nc2s1,35.5%,-12.2%,?,-25.5%,-1.4%
Cn1c(=O)c2c(nc(CN3CCc4ccccc4C3)n2Cc2ccccc2)n(C)c1=O,-29.6%,7.2%,14.6µM*,23.1µM*,-8.1%
CN(C)CCP(=O)(c1ccccc1)c1ccccc1,22.2%,5.4%,?,7.2%,-2.1%[10 µM]
COc1ccc(NC(=O)C/C(C)=N/NC(=O)c2ccco2)c([N+](=O)[O-])c1,-15.3%,11.3%,-1.4%,3.0%,8.3%
CCC(C)Oc1ccc(C(=O)Nc2ccc(CN3CCOCC3)cc2)cc1 (stereo not given),?,nt,14.6µM*,20.6µM*,0.3%

# Bioassay records as filed in PubChem.
